# Hit rate of the full screen: of about 3,200 compounds, about 300 (9.4%) showed activity. This excerpt belongs to a sample that is enriched for actives. Values without a mark were called inactive.
# Tested on: A673/TR/shEF
# Experiment: cell viability (LOESS-normalised, relative to median of negative controls) (log2 ratio); higher = more viable cells (less compound effect), active = hit call of the paper (over 3 MAD below the median)
# Conditions: treatment time: 72 h
# Summary of the method: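 Viability of A673/TR/shEF Ewing sarcoma cells was determined by CellTiter-Glo luminescence. The cells, at 1,500 per well in 384-well plates, were grown with or without doxycycline from 24 h before compound addition to switch on EWS-FLI1 shRNA knockdown, then exposed for three days to library compounds at two or more concentrations or to DMSO controls. Signals were LOESS-corrected plate by plate, normalised to the negative-control median and log2-transformed.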
# [1] = 0.25 µM, library screen: screen1, EWS-FLI1 expression: high (no doxycycline)
# [2] = 0.25 µM, library screen: screen1, EWS-FLI1 expression: low (doxycycline-induced shRNA knockdown)
# [3] = 2.5 µM, library screen: screen1, EWS-FLI1 expression: high (no doxycycline)
# [4] = 2.5 µM, library screen: screen1, EWS-FLI1 expression: low (doxycycline-induced shRNA knockdown)
# [5] = 0.25 µM, library screen: screen2, EWS-FLI1 expression: high (no doxycycline)
# [6] = 0.25 µM, library screen: screen2, EWS-FLI1 expression: low (doxycycline-induced shRNA knockdown)
# [7] = 2.5 µM, library screen: screen2, EWS-FLI1 expression: high (no doxycycline)
# [8] = 2.5 µM, library screen: screen2, EWS-FLI1 expression: low (doxycycline-induced shRNA knockdown)
# [9] = 0.025 µM, library screen: screen1, EWS-FLI1 expression: high (no doxycycline)
# [10] = 0.025 µM, library screen: screen1, EWS-FLI1 expression: low (doxycycline-induced shRNA knockdown)
# [11] = 25 µM, library screen: screen1, EWS-FLI1 expression: high (no doxycycline)
# [12] = 25 µM, library screen: screen1, EWS-FLI1 expression: low (doxycycline-induced shRNA knockdown)
structure (smiles),measurement,setting,value
O=C(Nc1ccncc1)c1cc(-c2ccccc2)nc2ccccc12,cell viability (log2),[1],0.0994
same,cell viability (log2),[2],0.0756
same,cell viability (log2),[3],0.0606
same,cell viability (log2),[4],-0.00485
COC(=O)C[C@H]1C(C)(C)C(OC)=C2CC3=C4CC(=O)O[C@@H](c5ccoc5)[C@]4(C)CCC3[C@@]1(C)C2=O (stereo partly specified),cell viability (log2),[1],0.0817
same,cell viability (log2),[2],0.1
same,cell viability (log2),[3],0.101
same,cell viability (log2),[4],0.109
Nc1ncnc2c1nc(Br)n2C1OC2COP(=O)(O)OC2C1O (stereo unspecified),cell viability (log2),[5],0.279
same,cell viability (log2),[6],0.0361
same,cell viability (log2),[7],0.103
same,cell viability (log2),[8],0.0822
CC1=C(/C=C/C(C)=C/C=C/C(C)=C/C=C/C=C(C)/C=C/C=C(C)/C=C/[C@@]23O[C@]2(C)C[C@@H](O)CC3(C)C)C(C)(C)C[C@H](O)C1,cell viability (log2),[1],0.0858
same,cell viability (log2),[2],0.0984
same,cell viability (log2),[3],0.143
same,cell viability (log2),[4],0.132
COc1ccc2c(c1)[C@@]1(C)CCC(=O)C[C@@H]1CC2,cell viability (log2),[1],0.0574
same,cell viability (log2),[2],0.0238
same,cell viability (log2),[3],0.0895
same,cell viability (log2),[4],0.0859
CC(C)c1ccc2c(c1)CCC1C(C)(CN)CCCC21C (stereo unspecified),cell viability (log2),[1],0.0133
same,cell viability (log2),[2],-0.0819
same,cell viability (log2),[3],0.122
same,cell viability (log2),[4],0.00337
Fc1cccc(CN(C2=NCCN2)c2c(Cl)cccc2Cl)c1,cell viability (log2),[5],0.243
same,cell viability (log2),[6],0.118
same,cell viability (log2),[7],0.138
same,cell viability (log2),[8],0.0968
CC(=O)/C=C/C1C(C)(O)CCC2C(C)(C)CCCC21C (stereo unspecified),cell viability (log2),[1],0.0886
same,cell viability (log2),[2],0.136
same,cell viability (log2),[3],0.148
same,cell viability (log2),[4],0.139
COc1cccc(C(=O)NCCN2CCN(c3ccc(Cl)cc3)CC2)c1,cell viability (log2),[5],0.184
same,cell viability (log2),[6],0.2
same,cell viability (log2),[7],0.0849
same,cell viability (log2),[8],0.0867
Cc1nc(Nc2ncc(C(=O)Nc3c(C)cccc3Cl)s2)cc(N2CCN(CCO)CC2)n1,cell viability (log2),"0.103 µM, library screen: screen3, EWS-FLI1 expression: high (no doxycycline)",-0.00181
same,cell viability (log2),"0.103 µM, library screen: screen3, EWS-FLI1 expression: low (doxycycline-induced shRNA knockdown)",-0.0394
same,cell viability (log2),"0.308 µM, library screen: screen3, EWS-FLI1 expression: high (no doxycycline)",-0.125
same,cell viability (log2),"0.308 µM, library screen: screen3, EWS-FLI1 expression: low (doxycycline-induced shRNA knockdown)",-0.364
same,cell viability (log2),"0.926 µM, library screen: screen3, EWS-FLI1 expression: high (no doxycycline)",-0.395 (active)
same,cell viability (log2),"0.926 µM, library screen: screen3, EWS-FLI1 expression: low (doxycycline-induced shRNA knockdown)",-0.907 (active)
same,cell viability (log2),"2.8 µM, library screen: screen3, EWS-FLI1 expression: high (no doxycycline)",-0.393 (active)
same,cell viability (log2),"2.8 µM, library screen: screen3, EWS-FLI1 expression: low (doxycycline-induced shRNA knockdown)",-1.27 (active)
same,cell viability (log2),"8.3 µM, library screen: screen3, EWS-FLI1 expression: high (no doxycycline)",-0.457 (active)
same,cell viability (log2),"8.3 µM, library screen: screen3, EWS-FLI1 expression: low (doxycycline-induced shRNA knockdown)",-1.34 (active)
same,cell viability (log2),"25 µM, library screen: screen3, EWS-FLI1 expression: high (no doxycycline)",-0.706 (active)
same,cell viability (log2),"25 µM, library screen: screen3, EWS-FLI1 expression: low (doxycycline-induced shRNA knockdown)",-1.33 (active)
O=C(O)c1cn(-c2ccccc2)nc1-c1ccc(F)cc1,cell viability (log2),[1],0.0839
same,cell viability (log2),[2],-0.00121
same,cell viability (log2),[3],0.0458
same,cell viability (log2),[4],-0.135
CNCCNS(=O)(=O)c1cccc2cnccc12,cell viability (log2),[9],0.0336
same,cell viability (log2),[10],0.0964
same,cell viability (log2),[1],0.0201
same,cell viability (log2),[2],0.0846
same,cell viability (log2),[5],0.191
same,cell viability (log2),[6],0.0995
same,cell viability (log2),[3],-0.0144
same,cell viability (log2),[4],0.076
same,cell viability (log2),[7],0.114
same,cell viability (log2),[8],0.037
same,cell viability (log2),[11],-0.0615
same,cell viability (log2),[12],-0.521
NCCNS(=O)(=O)c1cccc2cnccc12,cell viability (log2),[9],0.261
same,cell viability (log2),[10],-0.0195
same,cell viability (log2),[1],0.263
same,cell viability (log2),[2],-0.0436
same,cell viability (log2),[5],0.125
same,cell viability (log2),[6],0.144
same,cell viability (log2),[3],-0.101 (active)
same,cell viability (log2),[4],0.0153
same,cell viability (log2),[7],0.077
same,cell viability (log2),[8],0.0865
same,cell viability (log2),[11],-0.0355
same,cell viability (log2),[12],0.14
O=S(=O)(NCCNC/C=C/c1ccc(Br)cc1)c1cccc2cnccc12,cell viability (log2),[9],0.026
same,cell viability (log2),[10],0.000211
same,cell viability (log2),[1],0.096
same,cell viability (log2),[2],0.0474
same,cell viability (log2),[5],0.108
same,cell viability (log2),[6],0.000615
same,cell viability (log2),[3],0.0846
same,cell viability (log2),[4],-0.0121
same,cell viability (log2),[7],0.194
same,cell viability (log2),[8],0.0705
same,cell viability (log2),[11],0.00409
same,cell viability (log2),[12],0.217
NC(N)=NCCNS(=O)(=O)c1cccc2cnccc12,cell viability (log2),[9],0.216
same,cell viability (log2),[10],0.0306
same,cell viability (log2),[1],0.259
same,cell viability (log2),[2],0.000334
same,cell viability (log2),[5],0.159
same,cell viability (log2),[6],0.0697
same,cell viability (log2),[3],-0.325 (active)
same,cell viability (log2),[4],0.117
same,cell viability (log2),[7],0.11
same,cell viability (log2),[8],0.0282
same,cell viability (log2),[11],-0.105 (active)
same,cell viability (log2),[12],0.0777
C[C@@H]1CC[C@@]2(OC1)O[C@H]1C[C@H]3[C@@H]4CC[C@@H]5C[C@@H](O)CC[C@]5(C)[C@H]4CC[C@]3(C)[C@H]1[C@@H]2C,cell viability (log2),[1],0.0641
same,cell viability (log2),[2],0.0518
same,cell viability (log2),[3],0.077
same,cell viability (log2),[4],0.0287
CSc1nnc(-c2ccccc2)c(-c2ccccc2)n1,cell viability (log2),[1],0.103
same,cell viability (log2),[2],0.00324
same,cell viability (log2),[3],0.0984
same,cell viability (log2),[4],0.0395
COc1cc(OC)c2c(c1)O[C@H](c1cc(OC)c(OC)c(OC)c1)[C@H](OC(=O)c1cc(OC)c(OC)c(OC)c1)C2,cell viability (log2),[1],0.0414
same,cell viability (log2),[2],0.0159
same,cell viability (log2),[3],0.0705
same,cell viability (log2),[4],-0.00627
CC1OC(OC2C(O)COC(OC3C(C)OC(OC4C(OC(=O)C56CCC(C)(C)CC5C5=CCC7C8(C)CCC(OC9OC(CO)C(O)C(O)C9O)C(C)(C)C8CCC7(C)C5(C)CC6O)OCC(O)C4O)C(O)C3O)C2O)C(O)C(O)C1O (stereo unspecified),cell viability (log2),[1],0.0486
same,cell viability (log2),[2],0.0258
same,cell viability (log2),[3],0.0372
same,cell viability (log2),[4],0.223
